In PubChem BioAssay (NCATS):
Inconclusive results are not listed. The source made the active and inactive calls. Unless noted, calls follow the shape of the dose curve; as a rule, active = well fitted curve in either direction with a large enough effect (not every such curve was filed as active); inconclusive = small, poorly fitted or top-dose-only effect, or another doubt; inactive = flat fitted curve, though single readings scatter.

Columns and labels:
[1] = molecular target: Lysosomal acid glucosylceramidase (Homo sapiens) (UniProt P04062); experiment: Glucocerebrosidase-p2 (AID 348; in the data active = potency below about 10 µM; also: potency is read from the fitted curve at half-maximal effect); details: purified GBA, blue fluorogenic substrate, 40 min
Lysosomal acid glucosylceramidase (Homo sapiens), sequence (P04062 whole entry, looked up): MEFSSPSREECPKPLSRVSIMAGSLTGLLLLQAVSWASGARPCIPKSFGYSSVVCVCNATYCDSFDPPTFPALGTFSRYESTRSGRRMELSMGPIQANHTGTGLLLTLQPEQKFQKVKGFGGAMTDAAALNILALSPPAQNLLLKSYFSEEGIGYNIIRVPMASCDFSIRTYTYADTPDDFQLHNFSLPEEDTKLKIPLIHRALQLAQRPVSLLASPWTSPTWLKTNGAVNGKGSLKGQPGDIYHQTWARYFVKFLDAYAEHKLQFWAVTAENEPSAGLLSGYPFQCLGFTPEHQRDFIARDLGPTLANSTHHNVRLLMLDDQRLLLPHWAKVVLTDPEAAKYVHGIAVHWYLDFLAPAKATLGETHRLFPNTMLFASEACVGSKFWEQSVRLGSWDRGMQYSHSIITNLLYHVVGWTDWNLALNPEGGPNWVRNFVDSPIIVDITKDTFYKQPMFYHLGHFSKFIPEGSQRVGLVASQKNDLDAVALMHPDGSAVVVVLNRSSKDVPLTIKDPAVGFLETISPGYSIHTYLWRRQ
Procedure, shortened: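 Compounds titrated from 0.6 nM upwards against 0.2 nM enzyme in pH 5.9 citric acid/KH2PO4, taurocholate, tween-20; blue fluorogenic substrate 80 uM, 40 min room temperature, stopped and read Ex 365/Em 440 for AC50.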

[2] = AP1 Signaling Pathway (AID 357); details: ME-180 AP-1-bla reporter, EGF-induced, beta-lactamase ratio, 5 h; at 7.69 µM (top of the series) unless noted;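 also: ME-180 reporter cells stimulated with EGF at its EC50 level; % is scaled to controls: 0 for no effect and ±100 for the full control effect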
Procedure, shortened: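 Modulation of EGF-driven AP-1 transcription was assessed with a beta-lactamase reporter in ME-180 cells. Compound and EC50 EGF were co-incubated 5 hours at 37 °C before 2.5-hour CCF4 loading at room temperature and dual-emission reading.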

[3] = molecular target: Cytochrome P450 1A2 (Homo sapiens) (UniProt P05177); experiment: p450-cyp1a2 (AID 410; calls by dose curve; also: potency is read from the fitted curve at half-maximal effect;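 as to activity change, negative = inhibition: -100% = full effect of reference inhibitor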); details: recombinant CYP1A2, luciferin-ME demethylation, luminescence; series mostly up to 57 µM
Cytochrome P450 1A2 (Homo sapiens), sequence (P05177 whole entry, looked up): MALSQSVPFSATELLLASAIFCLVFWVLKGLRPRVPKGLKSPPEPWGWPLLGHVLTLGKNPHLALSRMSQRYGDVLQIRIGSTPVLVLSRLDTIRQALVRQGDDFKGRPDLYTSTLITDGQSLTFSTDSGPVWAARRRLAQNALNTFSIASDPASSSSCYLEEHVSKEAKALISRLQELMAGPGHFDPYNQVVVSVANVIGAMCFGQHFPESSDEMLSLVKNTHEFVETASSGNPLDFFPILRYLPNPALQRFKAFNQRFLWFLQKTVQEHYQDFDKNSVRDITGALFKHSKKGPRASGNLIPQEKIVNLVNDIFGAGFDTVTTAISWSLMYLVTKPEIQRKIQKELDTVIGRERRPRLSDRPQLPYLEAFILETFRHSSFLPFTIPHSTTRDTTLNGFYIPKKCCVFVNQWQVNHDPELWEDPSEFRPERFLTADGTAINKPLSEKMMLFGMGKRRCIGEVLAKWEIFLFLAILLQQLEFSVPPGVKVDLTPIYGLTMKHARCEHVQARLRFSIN
Procedure, shortened: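 Inhibition was calculated relative to 57 uM furafylline (full inhibition). The reaction used human CYP1A2 at 20nM with Luciferin-ME at its Km, 100uM, driven by an NADPH-regenerating system for 60 min at room temperature.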

[4] = Stat Signaling Pathway (AID 446); details: ME-180 SIE beta-lactamase reporter, IL-6 stimulated, 5 h; at 7.69 µM (top of the series) unless noted;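 also: ME-180 cervical cancer cells given 40 pM IL-6 alongside compound; SIE-controlled beta-lactamase reporter measured as 460/530 nm FRET emission ratio; % is scaled to controls: 0 for no effect and ±100 for the full control effect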
Procedure, shortened: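 ME-180 cells carrying a SIE-driven beta-lactamase reporter are stimulated with 40 pM IL-6 for 5 h at 37C in the presence of compound. The 460/530 nm FRET substrate ratio is read after 2.5 h at RT. Data are normalised to 300 pM IL-6 and to 125 nM JAK inhibitor controls.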

[5] = molecular target: Glucocorticoid receptor (Homo sapiens) (UniProt P04150); experiment: GR-EFC Redistribution (AID 451; calls by dose curve; also: potency is read from the fitted curve at half-maximal effect); details: CHO-K1 GR-EFC translocation, beta-gal luminescence, 2 h
Glucocorticoid receptor (Homo sapiens), sequence (P04150 whole entry, looked up, the tested form may be a part): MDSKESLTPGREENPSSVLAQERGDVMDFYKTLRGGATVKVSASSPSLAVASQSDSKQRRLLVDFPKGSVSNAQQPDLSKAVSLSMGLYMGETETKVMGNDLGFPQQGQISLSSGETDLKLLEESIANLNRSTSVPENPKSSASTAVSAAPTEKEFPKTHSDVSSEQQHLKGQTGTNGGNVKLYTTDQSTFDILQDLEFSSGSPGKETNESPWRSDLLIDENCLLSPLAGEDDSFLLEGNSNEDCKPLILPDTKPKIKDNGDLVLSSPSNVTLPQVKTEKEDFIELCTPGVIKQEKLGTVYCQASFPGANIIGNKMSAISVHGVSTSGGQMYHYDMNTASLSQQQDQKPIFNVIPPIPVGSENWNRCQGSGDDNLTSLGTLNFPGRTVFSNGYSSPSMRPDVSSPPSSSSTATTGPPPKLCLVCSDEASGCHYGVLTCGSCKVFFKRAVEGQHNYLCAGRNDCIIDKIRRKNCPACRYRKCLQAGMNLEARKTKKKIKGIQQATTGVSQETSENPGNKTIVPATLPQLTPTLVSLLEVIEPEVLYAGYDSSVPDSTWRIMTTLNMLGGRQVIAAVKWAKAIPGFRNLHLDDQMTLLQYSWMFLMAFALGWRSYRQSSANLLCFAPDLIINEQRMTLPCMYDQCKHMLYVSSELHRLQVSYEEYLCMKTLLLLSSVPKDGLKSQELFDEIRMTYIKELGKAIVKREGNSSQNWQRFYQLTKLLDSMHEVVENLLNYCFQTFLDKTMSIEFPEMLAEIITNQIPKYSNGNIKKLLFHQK
Procedure, shortened: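 Translocation of GR-ED fusion to nuclear EA restores b-gal, read by luminescence after 1 h room-temperature detection. Engineered CHO-K1 biosensor cells, 1,000/well, exposed 2 h at 37 C to titrations up to 46 uM final.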

[6] = molecular target: Mitogen-activated protein kinase 10 (Mus musculus) (UniProt Q61831); experiment: JNK3 AlphaScreen Assay (AID 530); details: JNK3 lysate, c-Jun phosphorylation; series mostly up to 57.1 µM;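 also: kinase came from lysate of stimulated human HepG2 cells; signal reports phosphorylation of biotinylated GST-cJun 1-79 at Ser73 with 10 µM ATP; % is scaled to controls: 0 for no effect and ±100 for the full control effect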
Procedure, shortened: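 Room-temperature AlphaScreen kinase assay; pre-activated HepG2 lysate as JNK3 source, biotin-GST-cJun(1-79) substrate, 10 uM ATP, compound 15 min preincubation.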

[7] = molecular target: 3',5'-cyclic-AMP phosphodiesterase 4B (Homo sapiens) (UniProt Q07343); experiment: qHTS Assay for Inhibitors of PDE-IV (AID 607; active = well fitted activation curve with a large enough effect in the main read-out, with a control signal flat, not every such curve was filed as active; also: % of control where 0% means no effect); details: HEK293 ACTOne CNG channel cells, membrane potential fluorescence; series mostly up to 22.9 µM
3',5'-cyclic-AMP phosphodiesterase 4B (Homo sapiens), sequence (Q07343 whole entry, looked up): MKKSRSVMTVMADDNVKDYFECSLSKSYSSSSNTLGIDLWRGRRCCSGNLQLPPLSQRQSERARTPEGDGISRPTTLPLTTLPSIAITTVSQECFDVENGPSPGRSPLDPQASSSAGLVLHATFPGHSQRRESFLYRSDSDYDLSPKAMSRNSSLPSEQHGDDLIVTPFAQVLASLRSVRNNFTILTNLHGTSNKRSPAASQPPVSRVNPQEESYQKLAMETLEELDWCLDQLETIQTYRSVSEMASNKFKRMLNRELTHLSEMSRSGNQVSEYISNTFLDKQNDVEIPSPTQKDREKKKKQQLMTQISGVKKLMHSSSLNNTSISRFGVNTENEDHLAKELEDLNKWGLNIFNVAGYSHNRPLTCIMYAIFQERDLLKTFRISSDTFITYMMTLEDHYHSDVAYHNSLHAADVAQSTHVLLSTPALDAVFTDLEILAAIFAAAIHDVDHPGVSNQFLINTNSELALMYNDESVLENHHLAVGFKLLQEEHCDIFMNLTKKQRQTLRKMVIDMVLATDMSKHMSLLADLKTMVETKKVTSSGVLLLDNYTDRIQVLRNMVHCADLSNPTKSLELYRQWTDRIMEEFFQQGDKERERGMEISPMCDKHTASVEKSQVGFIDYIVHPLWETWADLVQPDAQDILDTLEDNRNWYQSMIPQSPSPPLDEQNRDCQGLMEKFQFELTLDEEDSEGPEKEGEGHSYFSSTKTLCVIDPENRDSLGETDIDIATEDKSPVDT
Procedure, shortened: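 HEK293 ACTOne cells with CNG channel (1000/well), endogenous PDE4; membrane potential dye, compounds up to 22.9 uM final. Fluorescence Ex 535/Em 590; RO 20-1724 (100 uM final) as reference.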

[8] = molecular target: Cytochrome P450 3A4 (Homo sapiens) (UniProt P08684); experiment: qHTS Assay for Activators of Cytochrome P450 3A4 (AID 885; active = well fitted curve in the direction sought with a large enough effect; an effect the other way counts as inactive or inconclusive; also: nearly all actives have a fitted effect of over 65% in size; also: potency is read from the fitted curve at half-maximal effect); details: recombinant CYP3A4, Luciferin-PPXE luminescence, 60 min; series mostly up to 57.1 µM
Cytochrome P450 3A4 (Homo sapiens), sequence (P08684 whole entry, looked up): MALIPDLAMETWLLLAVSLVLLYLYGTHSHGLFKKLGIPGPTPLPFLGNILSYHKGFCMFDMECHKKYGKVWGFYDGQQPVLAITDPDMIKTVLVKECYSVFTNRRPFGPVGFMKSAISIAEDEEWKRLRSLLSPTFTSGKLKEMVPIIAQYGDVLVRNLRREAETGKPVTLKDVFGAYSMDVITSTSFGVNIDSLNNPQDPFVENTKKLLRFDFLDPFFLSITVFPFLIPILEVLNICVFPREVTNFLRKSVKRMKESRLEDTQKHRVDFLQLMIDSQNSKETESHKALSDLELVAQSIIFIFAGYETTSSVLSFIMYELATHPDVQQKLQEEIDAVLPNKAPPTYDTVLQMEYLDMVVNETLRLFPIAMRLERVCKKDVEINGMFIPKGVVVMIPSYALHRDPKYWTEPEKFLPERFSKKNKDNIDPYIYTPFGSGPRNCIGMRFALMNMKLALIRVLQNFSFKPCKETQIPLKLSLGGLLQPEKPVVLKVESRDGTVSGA
Procedure, shortened: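 Human CYP3A4 (20 nM) with Luciferin-PPXE at 25 uM (its KM) in 200 mM KPO4; 10 min compound preincubation, then NADPH regeneration and 60 min reaction at RT. Luciferin read by luminescence; normalized to 57 uM ketoconazole full inhibition.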

[9] = qHTS Assay for Lipid Storage Modulators (AID 1519; calls by dose curve); details: Drosophila S3 cells, BODIPY lipid droplet/cell ratio, laser cytometry, cells loaded with oleic acid; for activity change, negative = inhibition: at 57.5 µM (top of the series)
Procedure, shortened: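 Cells seeded at 5,000 per well were treated with compounds over a concentration series and loaded with oleic acid (400 uM, as added). Lipid droplet fluorescence (488 nm excitation, 500-530 nm channel) was read by laser-scanning cytometry and normalized to 20 uM Triacsin C.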

[10] = Primary qHTS for small molecule stabilizers of the endoplasmic reticulum resident proteome: Secreted ER Calcium Modulated Protein (SERCaMP) assay (AID 1508630; active = well fitted curve in the direction sought with a large enough effect; an effect the other way counts as inactive or inconclusive; also: % is scaled to controls: 0 for no effect and ±100 for the full control effect); details: SH-SY5Y GLuc-SERCaMP (Gaussia luciferase released on ER calcium loss) secretion, thapsigargin, luminescence; series mostly up to 38.4 µM
Procedure, shortened: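 GLuc-SERCaMP-expressing SH-SY5Y cells, pretreated 16 h with compound, are challenged with thapsigargin to empty ER calcium stores; after 4 h, coelenterazine is added directly to the medium and luminescence is imaged.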

[11] = molecular target: Cytochrome P450 2C19 (Homo sapiens) (UniProt P33261); experiment: qHTS Assay for Inhibitors and Substrates of Cytochrome P450 2C19 (AID 899; active = well fitted curve in the direction sought with a large enough effect; an effect the other way counts as inactive or inconclusive; also: nearly all actives have a fitted effect of over 60% in size; also: potency is read from the fitted curve at half-maximal effect); details: recombinant CYP2C19, luciferin-H EGE luminescence; series mostly up to 57.1 µM
Cytochrome P450 2C19 (Homo sapiens), sequence (P33261 whole entry, looked up): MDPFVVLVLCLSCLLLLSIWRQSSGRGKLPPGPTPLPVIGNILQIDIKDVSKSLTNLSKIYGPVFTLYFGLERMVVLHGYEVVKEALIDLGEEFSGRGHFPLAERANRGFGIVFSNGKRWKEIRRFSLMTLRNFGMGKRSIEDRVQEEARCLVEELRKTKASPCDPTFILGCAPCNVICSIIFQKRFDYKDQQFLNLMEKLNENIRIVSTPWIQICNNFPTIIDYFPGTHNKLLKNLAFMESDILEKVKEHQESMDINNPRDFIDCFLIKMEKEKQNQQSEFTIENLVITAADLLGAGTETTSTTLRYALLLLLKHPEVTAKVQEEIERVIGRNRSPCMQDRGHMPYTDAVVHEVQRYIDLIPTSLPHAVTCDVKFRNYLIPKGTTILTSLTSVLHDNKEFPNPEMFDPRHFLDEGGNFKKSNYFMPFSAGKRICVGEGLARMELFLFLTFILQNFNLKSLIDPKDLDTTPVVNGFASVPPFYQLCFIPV
Procedure, shortened: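 Reactions contain 5nM enzyme, 10uM Luciferin-H EGE (KM) and 50mM KPO4; compound preincubates 10 min at 37C, NADPH regeneration starts turnover for 60 min. Luminescence after detection reagent gives activity.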

[12] = molecular target: Cytochrome P450 3A4 (Homo sapiens) (UniProt P08684); experiment: qHTS Assay for Inhibitors and Substrates of Cytochrome P450 3A4 (AID 884; active = well fitted curve in the direction sought with a large enough effect; an effect the other way counts as inactive or inconclusive; also: nearly all actives have a fitted effect of over 50% in size; also: potency is read from the fitted curve at half-maximal effect); details: recombinant CYP3A4, Luciferin-PPXE luminescence; series mostly up to 57.1 µM
Procedure, shortened: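 20 nM human CYP3A4 with 25 uM Luciferin-PPXE (at KM) in 200 mM KPO4, preincubated 10 min with compound; NADPH regeneration started a 60 min RT reaction. Luciferin detected by luminescence, normalized to 57 uM ketoconazole as full inhibition.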

[13] = molecular target: Cytochrome P450 2D6 (Homo sapiens) (UniProt P10635); experiment: qHTS Assay for Inhibitors and Substrates of Cytochrome P450 2D6 (AID 891; active = well fitted curve in the direction sought with a large enough effect; an effect the other way counts as inactive or inconclusive; also: potency is read from the fitted curve at half-maximal effect; nearly all actives have a fitted effect of over 60% in size); details: recombinant CYP2D6, luciferin-ME EGE luminescence; series mostly up to 57.1 µM
Cytochrome P450 2D6 (Homo sapiens), sequence (P10635 whole entry, looked up): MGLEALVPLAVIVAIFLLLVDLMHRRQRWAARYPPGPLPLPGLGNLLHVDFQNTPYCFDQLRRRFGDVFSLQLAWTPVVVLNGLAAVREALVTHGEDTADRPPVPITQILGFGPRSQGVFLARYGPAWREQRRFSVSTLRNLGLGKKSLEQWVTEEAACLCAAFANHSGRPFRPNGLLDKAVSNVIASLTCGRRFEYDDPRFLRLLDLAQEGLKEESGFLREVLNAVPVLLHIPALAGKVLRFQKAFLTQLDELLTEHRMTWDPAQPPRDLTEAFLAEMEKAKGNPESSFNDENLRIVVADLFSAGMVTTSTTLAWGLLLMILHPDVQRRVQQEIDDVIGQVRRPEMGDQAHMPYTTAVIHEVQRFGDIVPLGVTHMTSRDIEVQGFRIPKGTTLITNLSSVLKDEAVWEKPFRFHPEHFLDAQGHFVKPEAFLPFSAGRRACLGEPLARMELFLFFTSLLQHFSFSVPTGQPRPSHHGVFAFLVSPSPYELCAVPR
Procedure, shortened: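 Human CYP2D6 (5 nM) with 30 uM Luciferin-ME EGE (at Km) in 100 mM KPO4, compound preincubated 10 min, then NADPH regeneration system for 60 min at room temperature. Luciferin read by luminescence; normalized to 1.43 uM quinidine.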

[14] = qHTS Assay for Identification of Small Molecule Agonists for Hypoxia Response Element Signaling Pathway (AID 914; active = well fitted activation curve with a large enough effect in the signal ratio, with a control signal flat, not every such curve was filed as active; the % refers to the signal ratio; also: % of control where 0% means no effect); details: ME-180 (cervical carcinoma) HRE-bla reporter, beta-lactamase ratio, CoCl2, 17 h; activation: stronger effect = higher value
Procedure, shortened: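 Positive modulation of EC50 CoCl2-induced hypoxia response element signaling is measured in ME-180 cells with a beta-lactamase reporter. Compounds are titrated, incubation runs 17 hours, and %Activity derives from the blue/green ratio.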

[15] = measured here: cell count channel max response
[16] = measured here: lipid channel max response

CC(C)CN1CCCC2(CCN(C(=O)c3cccn3C)CC2)C1
inactive: Potency [1] > 11.4 µM | activity change, negative = inhibition [2] -3.67% | Potency [3] | activity, negative = inhibition [4] 12.4% | Potency [5] > 46 µM | Potency [6] | Potency [7] | Potency [8] | activity change, negative = inhibition [9] 6.1% | outcome [10]
16.8%: max response [9, 15]
26.5%: max response [9, 16]

O=C(Oc1ccccc1)N1CCC2(CCCN(c3ccccn3)C2)CC1
inactive: Potency [1] > 11.4 µM | activity change, negative = inhibition [2] -14.7% | activity, negative = inhibition [4] 2.71% | Potency [5] > 46 µM | Potency [6] | Potency [7] | Potency [8] | activity change, negative = inhibition [9] 1.87% | outcome [10]
-15.5%: max response [9, 15]
active: Potency [3] 20 µM | Potency [11] 7.94 µM
-9.96%: max response [9, 16]

O=C(c1ccncc1)N1CCC2(CCN(Cc3ccccc3)CC2)CC1
13.9%: max response [9, 15]
18.6%: max response [9, 16]
inactive: Potency [1] > 11.4 µM | activity change, negative = inhibition [2] 3.68% | Potency [3] | activity, negative = inhibition [4] -6.01% | Potency [5] > 46 µM | Potency [6] | Potency [7] | Potency [8] | Potency [11] | activity change, negative = inhibition [9] 3.67% | outcome [10]

COC(=O)N1CCC2(CC1)CN(c1ccccc1)C2
2.93%: max response [9, 16]
active: Potency [11] 6.31 µM
inactive: Potency [1] > 11.4 µM | activity change, negative = inhibition [2] -2.49% | Potency [3] | activity, negative = inhibition [4] 8.16% | Potency [5] > 46 µM | Potency [6] | Potency [7] | Potency [12] | activity change, negative = inhibition [9] -0.409% | outcome [10]
4.45%: max response [9, 15]

Cc1noc(C)c1C(=O)N1CCC2(CC1)CCN(c1ccncc1)CC2
12.2%: max response [9, 16]
9.32%: max response [9, 15]
inactive: Potency [1] > 11.4 µM | activity change, negative = inhibition [2] 10.3% | Potency [3] | activity, negative = inhibition [4] 8.12% | Potency [5] > 46 µM | Potency [6] | Potency [7] | Potency [8] | activity change, negative = inhibition [9] 1.45% | outcome [10]

CS(=O)(=O)N1CCC2(CCCN(C(c3ccccc3)c3ccccc3)C2)CC1
inactive: Potency [1] > 11.4 µM | activity change, negative = inhibition [2] -6.2% | Potency [3] | activity, negative = inhibition [4] 12.1% | Potency [5] > 46 µM | Potency [6] | Potency [7] | Potency [8] | activity change, negative = inhibition [9] 2.84% | outcome [10]
13.3%: max response [9, 15]
active: Potency [12] 3.98 µM | Potency [13] 5.01 µM
16.2%: max response [9, 16]

O=C(c1ccco1)N1CCC2(CCN(Cc3ccccc3)CC2)CC1
inactive: Potency [1] > 11.4 µM | activity change, negative = inhibition [2] -4.92% | Potency [3] | activity, negative = inhibition [4] -6.84% | Potency [5] > 46 µM | Potency [6] | Potency [7] | Potency [12] | activity change, negative = inhibition [9] -0.6% | outcome [10]
1.54%: max response [9, 16]
active: Potency [8] 20 µM | Potency [13] 3.98 µM
-0.833%: max response [9, 15]

COc1ccccc1CN1CCCC2(CCN(C(=O)c3ccncc3)CC2)C1
inactive: Potency [1] > 11.4 µM | activity change, negative = inhibition [2] -0.588% | activity, negative = inhibition [4] 1.91% | Potency [5] > 46 µM | Potency [6] | Potency [7] | Potency [8] | activation [14] 3.13% | activity change, negative = inhibition [9] 1.58% | outcome [10]
9.4%: max response [9, 16]
5.27%: max response [9, 15]
active: Potency [3] 20 µM | Potency [12] 6.31 µM | Potency [13] 3.16 µM

O=C(Nc1ccccc1)N1CCCC2(CCN(S(=O)(=O)c3ccccc3)CC2)C1
inactive: Potency [1] > 11.4 µM | activity change, negative = inhibition [2] -18.5% | activity, negative = inhibition [4] -7.13% | Potency [5] > 46 µM | Potency [6] | Potency [7] | Potency [8] | activity change, negative = inhibition [9] 0.932% | outcome [10]
active: Potency [3] 15.8 µM
19.2%: max response [9, 15]
22%: max response [9, 16]

Cn1cccc1C(=O)N1CCC2(CC1)CN(c1ccccn1)C2
inactive: Potency [1] > 11.4 µM | activity change, negative = inhibition [2] 2.02% | Potency [3] | activity, negative = inhibition [4] -6.36% | Potency [5] > 46 µM | Potency [6] | Potency [7] | Potency [12] | activity change, negative = inhibition [9] 5.7% | outcome [10]
7.05%: max response [9, 15]
13.8%: max response [9, 16]
active: Potency [8] 12.6 µM

O=C(c1ccncc1)N1CCC2(CCN(Cc3ccncc3)CC2)CC1
14.3%: max response [9, 15]
23.1%: max response [9, 16]
inactive: Potency [1] > 11.4 µM | activity change, negative = inhibition [2] 7.83% | Potency [3] | activity, negative = inhibition [4] -5.41% | Potency [5] > 46 µM | Potency [6] | Potency [7] | Potency [8] | activity change, negative = inhibition [9] 4.23% | outcome [10]

COCC(=O)N1CCC[C@@]2(CCN(C(c3ccccc3)c3ccccc3)C2)C1
-21.2%: max response [9, 16]
inactive: Potency [1] > 11.4 µM | activity change, negative = inhibition [2] 0.34% | activity, negative = inhibition [4] -0.903% | Potency [5] > 46 µM | Potency [6] | Potency [7] | Potency [8] | activity change, negative = inhibition [9] -13.8% | outcome [10]
active: Potency [3] 12.6 µM | Potency [13] 6.31 µM
-8.5%: max response [9, 15]

COCC(=O)N1CCC2(CCCN(c3ccncc3)C2)CC1
0.42%: max response [9, 16]
inactive: Potency [1] > 11.4 µM | activity change, negative = inhibition [2] 3.93% | Potency [3] | activity, negative = inhibition [4] -8.03% | Potency [5] > 46 µM | Potency [6] | Potency [7] | Potency [8] | activity change, negative = inhibition [9] 3.88% | outcome [10]
-7.49%: max response [9, 15]
